PubChem BioAssay AID1159580 (chemical genetic matrix, 2015)
About 2,000 (36%) of roughly 5,500 compounds were called active. About 18% were inconclusive and are not listed. Rule as the data show it: active = normalized growth mostly below about 0.91 (no sharp cut-off); inconclusive = no clear call, values can overlap the other calls; inactive = mostly above about 0.92. The list shows a part of the results.

Assay: chemical genetic growth profiling, strain panel (AID 1159580);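 also: tested at 20 µM; growth read once vehicle control cultures reached saturation at 30 °C; 1 = growth at the plate median or of vehicle wells; lower values mean less growth of the strain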
Conditions: growth OD

Measured: normalized growth

CCCCCN=C(N)N/N=C\c1c[nH]c2ccc(OC)cc12
inactive: S. cerevisiae deletion strains, locus YJR043C, strain POL32, active compounds read low 0.989 | S. cerevisiae deletion strains, locus YJR075W, strain HOC1, active compounds read low 0.996 | S. cerevisiae deletion strains, locus YKL009W, strain mrt4, active compounds read low 0.974 | S. cerevisiae deletion strains, locus YKL068W, active compounds read low 0.993 | S. cerevisiae deletion strains, locus YKL085W, strain MDH1 (second series), active compounds read low 0.956 | S. cerevisiae deletion strains, locus YKL085W, strain MDH1, active compounds read low 0.956 | S. cerevisiae deletion strains, locus YKL160W, strain elf1, active compounds read low 1.01 | S. cerevisiae deletion strains, locus YKL190W, strain CNB1, active compounds read low 1.01 | S. cerevisiae deletion strains, locus YKR001C, strain vps1, active compounds read low 1.03 | S. cerevisiae deletion strains, locus YKR026C, strain gcn3, active compounds read low 1.01 | S. cerevisiae deletion strains, locus YKR091W, strain srl3, active compounds read low 0.992 | S. cerevisiae deletion strains, locus YLL001W, strain dnm1, active compounds read low 1.01 | S. cerevisiae deletion strains, locus YLL026W, active compounds read low 1.01 | S. cerevisiae deletion strains, locus YLL041C, strain sdh2, active compounds read low 1 | S. cerevisiae deletion strains, locus YLR027C, strain aat2, active compounds read low 1 | S. cerevisiae deletion strains, locus YLR039C, strain RIC1, active compounds read low 1.08 | S. cerevisiae deletion strains, locus YLR058C, strain SHM2, active compounds read low 0.99 | S. cerevisiae deletion strains, locus YLR102C, strain apc9, active compounds read low 1.02 | S. cerevisiae deletion strains, locus YLR221C, strain rsa3, active compounds read low 0.986 | S. cerevisiae deletion strains, locus YLR258W, strain gsy2, active compounds read low 0.995 | S. cerevisiae deletion strains, locus YLR262C, strain YPT6 (second series), active compounds read low 1.04 | S. cerevisiae deletion strains, locus YLR262C, strain YPT6, active compounds read low 1.01 | S. cerevisiae deletion strains, locus YLR268W, strain sec22, active compounds read low 0.998 | S. cerevisiae deletion strains, locus YLR320W, strain mms22, active compounds read low 0.98 | S. cerevisiae deletion strains, locus YLR330W, strain CHS5, active compounds read low 1.01 | S. cerevisiae deletion strains, locus YLR342W, strain FKS1 (second series), active compounds read low 0.989 | S. cerevisiae deletion strains, locus YLR342W, strain FKS1, active compounds read low 1.01 | S. cerevisiae deletion strains, locus YLR357W, strain rsc2, active compounds read low 0.975 | S. cerevisiae deletion strains, locus YLR370C, strain arc18, active compounds read low 1 | S. cerevisiae deletion strains, locus YLR371W, strain rom2, active compounds read low 1.03 | S. cerevisiae deletion strains, locus YLR384C, strain iki3, active compounds read low 1.02 | S. cerevisiae deletion strains, locus YLR418C, strain cdc73, active compounds read low 0.993 | S. cerevisiae deletion strains, locus YML016C, strain PPZ1, active compounds read low 1 | S. cerevisiae deletion strains, locus YML032C, strain rad52, active compounds read low 1.02 | S. cerevisiae deletion strains, locus YML120C, strain ndi1, active compounds read low 1.01 | S. cerevisiae deletion strains, locus YML124C, strain tub3, active compounds read low 1.02 | S. cerevisiae deletion strains, locus YMR058W, strain fet3, active compounds read low 1.01 | S. cerevisiae deletion strains, locus YMR078C, strain ctf18, active compounds read low 1.03 | S. cerevisiae deletion strains, locus YMR125W, strain sto1, active compounds read low 0.979 | S. cerevisiae deletion strains, locus YMR129W, active compounds read low 1.01 | S. cerevisiae deletion strains, locus YMR205C, strain PFK2, active compounds read low 0.994 | S. cerevisiae deletion strains, locus YMR223W, strain ubp8, active compounds read low 1.01 | S. cerevisiae deletion strains, locus YMR231W, strain pep5, active compounds read low 1.02 | S. cerevisiae deletion strains, locus YMR263W, strain SAP30, active compounds read low 1.01 | S. cerevisiae deletion strains, locus YMR307W, strain GAS1, active compounds read low 0.973 | S. cerevisiae deletion strains, locus YNL067W, strain RPL9B, active compounds read low 0.998 | S. cerevisiae deletion strains, locus YNL071W, strain lat1, active compounds read low 1 | S. cerevisiae deletion strains, locus YNL128W, strain TEP1, active compounds read low 0.995 | S. cerevisiae deletion strains, locus YNL153C, strain GIM3, active compounds read low 1 | S. cerevisiae deletion strains, locus YNL209W, strain ssb2, active compounds read low 1 | S. cerevisiae deletion strains, locus YNL233W, strain BNI4, active compounds read low 0.985 | S. cerevisiae deletion strains, locus YNL248C, strain rpa49, active compounds read low 0.991 | S. cerevisiae deletion strains, locus YNL250W, strain rad50, active compounds read low 1.02 | S. cerevisiae deletion strains, locus YNL271C, strain bni1, active compounds read low 1.02 | S. cerevisiae deletion strains, locus YNL298W, strain CLA4, active compounds read low 1.02 | S. cerevisiae deletion strains, locus YNL307C, strain MCK1, active compounds read low 1.04 | S. cerevisiae deletion strains, locus YNL322C, strain KRE1 (second series), active compounds read low 1.02 | S. cerevisiae deletion strains, locus YNL322C, strain KRE1, active compounds read low 1 | S. cerevisiae deletion strains, locus YNR049C, strain mso1, active compounds read low 1.01 | S. cerevisiae deletion strains, locus YNR052C, strain pop2, active compounds read low 1.03 | S. cerevisiae deletion strains, locus YOL006C, strain TOP1, active compounds read low 0.995 | S. cerevisiae deletion strains, locus YOL012C, strain htz1 1.66 | S. cerevisiae deletion strains, locus YOL147C, strain pex11, active compounds read low 1.03 | S. cerevisiae deletion strains, locus YOR001W, strain rrp6, active compounds read low 0.995 | S. cerevisiae deletion strains, locus YOR061W, strain CKA2, active compounds read low 0.995 | S. cerevisiae deletion strains, locus YOR069W, strain VPS5, active compounds read low 1.01 | S. cerevisiae deletion strains, locus YOR070C, strain gyp1, active compounds read low 1 | S. cerevisiae deletion strains, locus YOR080W, strain dia2, active compounds read low 1 | S. cerevisiae deletion strains, locus YOR083W, strain WHI5, active compounds read low 0.991 | S. cerevisiae deletion strains, locus YOR106W, strain vam3, active compounds read low 0.995 | S. cerevisiae deletion strains, locus YOR136W, strain idh2, active compounds read low 1.03 | S. cerevisiae deletion strains, locus YOR144C, strain elg1, active compounds read low 1.01 | S. cerevisiae deletion strains, locus YOR184W, strain ser1, active compounds read low 1.02 | S. cerevisiae deletion strains, locus YOR265W, strain rbl2, active compounds read low 1.01 | S. cerevisiae deletion strains, locus YOR270C, strain vph1, active compounds read low 1.05 | S. cerevisiae deletion strains, locus YOR290C, strain snf2, active compounds read low 0.984 | S. cerevisiae deletion strains, locus YOR316C, strain cot1, active compounds read low 1.02 | S. cerevisiae deletion strains, locus YPL051W, strain arl3, active compounds read low 1 | S. cerevisiae deletion strains, locus YPL055C, strain LGE1, active compounds read low 0.993 | S. cerevisiae deletion strains, locus YPL078C, strain atp4, active compounds read low 1.03 | S. cerevisiae deletion strains, locus YPL106C, strain sse1, active compounds read low 1.01 | S. cerevisiae deletion strains, locus YPL240C, strain hsp82, active compounds read low 1 | S. cerevisiae deletion strains, locus YPL241C, strain CIN2, active compounds read low 1.05 | S. cerevisiae deletion strains, locus YPR119W, strain clb2, active compounds read low 1.02 | S. cerevisiae deletion strains, locus YPR141C, strain kar3, active compounds read low 1.02 | S. cerevisiae deletion strains, locus YPR163C, strain tif3, active compounds read low 1.02 | S. cerevisiae deletion strains, locus YPR167C, strain met16, active compounds read low 1.02 | S. cerevisiae deletion strains, strain wtn01, active compounds read low 1.01 | S. cerevisiae strains, strain wild type, active compounds read low 1
